Article PMC4336329 (PLoS ONE, 2015)
The campaign covered roughly 310,000 compounds. About 14,000 (4.5%) showed an effect of 50% or more. Effects have a minus sign here. The list comes from a sample in which strong results are over-represented; it also holds similar structures and randomly drawn compounds.

target: human ether-à-go-go-related gene (hERG) potassium channel (human, UniProt Q12809); experiment: primary screen, population patch clamp on CHO cells stably expressing hERG; higher = less effect of the substance
Sequence (Q12809 whole entry, looked up): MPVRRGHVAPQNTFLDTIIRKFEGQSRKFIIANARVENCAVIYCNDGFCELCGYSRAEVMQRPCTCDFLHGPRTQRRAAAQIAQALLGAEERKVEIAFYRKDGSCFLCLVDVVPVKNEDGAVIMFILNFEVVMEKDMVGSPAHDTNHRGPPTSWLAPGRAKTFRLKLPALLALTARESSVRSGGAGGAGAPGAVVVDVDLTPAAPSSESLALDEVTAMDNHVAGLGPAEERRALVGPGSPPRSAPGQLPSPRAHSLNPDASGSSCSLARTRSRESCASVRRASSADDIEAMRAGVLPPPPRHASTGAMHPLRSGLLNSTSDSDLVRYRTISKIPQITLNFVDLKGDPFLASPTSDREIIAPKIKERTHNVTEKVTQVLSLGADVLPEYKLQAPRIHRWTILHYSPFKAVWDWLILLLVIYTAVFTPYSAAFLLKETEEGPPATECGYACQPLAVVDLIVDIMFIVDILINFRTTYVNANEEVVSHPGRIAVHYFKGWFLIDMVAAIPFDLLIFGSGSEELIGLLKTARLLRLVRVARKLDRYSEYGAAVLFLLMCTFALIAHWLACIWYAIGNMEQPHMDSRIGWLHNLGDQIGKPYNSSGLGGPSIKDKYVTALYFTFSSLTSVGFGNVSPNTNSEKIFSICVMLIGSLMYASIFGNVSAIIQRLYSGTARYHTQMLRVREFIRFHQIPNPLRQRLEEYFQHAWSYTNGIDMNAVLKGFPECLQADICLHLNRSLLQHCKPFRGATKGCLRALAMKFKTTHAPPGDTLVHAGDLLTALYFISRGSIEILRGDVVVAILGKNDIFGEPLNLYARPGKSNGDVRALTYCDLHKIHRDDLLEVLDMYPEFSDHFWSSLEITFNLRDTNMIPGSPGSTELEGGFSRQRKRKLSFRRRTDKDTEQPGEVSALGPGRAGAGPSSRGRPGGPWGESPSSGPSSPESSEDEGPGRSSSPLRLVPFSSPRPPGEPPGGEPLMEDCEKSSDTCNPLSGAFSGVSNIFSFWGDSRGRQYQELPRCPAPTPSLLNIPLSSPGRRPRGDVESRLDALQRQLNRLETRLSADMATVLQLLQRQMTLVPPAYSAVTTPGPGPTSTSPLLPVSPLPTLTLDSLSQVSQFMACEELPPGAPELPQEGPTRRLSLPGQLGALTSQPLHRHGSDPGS
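Also: peak tail current of the secondary pulse compared with the same well before compound.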

SMILES | hERG current change (%, negative = inhibition) at 10uM
COc1ccc(NC(C)=O)cc1S(=O)(=O)N1CCN(C/C=C/c2ccccc2)CC1 | -69.3%
COc1ccc(C(CNC(=O)c2ccco2)N2CCCC2)cc1 (stereo not drawn) | -7.05%
Cc1n[nH]c(=S)n1-c1cccc(Cl)c1 | 19.7%
CNC(=S)N/N=C/c1ccccc1OCC(=O)O | 18.4%
CCOc1ccc(OCCC(=O)OCC(=O)c2c(N)n(C)c(=O)n(C)c2=O)cc1 | -23%
O=C(CN(C(=O)CCC(=O)Nc1nccs1)c1ccc(F)cc1)NCc1ccc(F)cc1 | 16.8%
O=C(Cn1cnc2c(nnn2Cc2ccc(F)cc2)c1=O)NCc1ccco1 | -18.2%
Cc1ccc(OCC(=O)N2CCN(C3CCC(c4ccccc4)CC3)CC2)cc1.O=C(O)C(=O)O (stereo not drawn) | -62.8%
CN(C)C(CNc1ccc(S(C)(=O)=O)cc1[N+](=O)[O-])c1ccccc1 (stereo not drawn) | -12.6%
Cc1ccc(C(=O)NCCN2CCOCC2)c(Cl)c1 | 5.79%
O=C(N/N=C/c1cccc([N+](=O)[O-])c1)C1COc2ccccc2O1 (stereo not drawn) | -29.1%
CC(C)CCn1c(CN2CCN(C(=O)c3ccco3)CC2)nc2c1c(=O)n(C)c(=O)n2C | -39.9%
COc1ccc(-c2nc(NC(=O)C3CC(=O)N(Cc4ccco4)C3)sc2C)cc1 (stereo not drawn) | -34.3%
CCS(=O)(=O)Nc1ccc(C2=NN(C(=O)c3ccco3)C(c3ccco3)C2)cc1 (stereo not drawn) | -7.66%
CCCN(CCC)CCCNC(=S)Nc1ccc2nc(N3CCN(C)CC3)cc(C)c2c1 | 8.86%
CC1=CC(C)(C)Nc2ccc(C)cc21 | -58.1%
COc1ccc(CCN2CC(C(=O)N(C)Cc3cccnc3)CC2=O)cc1OC (stereo not drawn) | 8.53%
CCCN1CCN(C(=O)C2CCN(c3nnc(C)c4c(C)n(-c5ccc(C)cc5)nc34)CC2)CC1 | -32.3%
Cc1ccc2occ(C(c3nnnn3C3CCCC3)N3CCN(C(=O)c4ccco4)CC3)c(=O)c2c1 (stereo not drawn) | -45.7%

SMILES | hERG current change (%, negative = inhibition) at 10uM
CC1(C)CC(N2CCOCC2)=CC(=[N+]2CCOCC2)C1.[I-] | 8.01%
COc1ccc(S(=O)(=O)N2CCN(C(c3ccccc3)c3ccccc3)CC2)cc1NC(C)=O | 21.2%
S=c1[nH]nc(CSCCOc2ccccc2)o1 | 8.24%
Cc1nc2c(-c3ccc(F)cc3)cnn2c(N)c1-c1ccc(F)cc1 | 23.3%
O[C@@H]1CN(Cc2ccc(-n3cccn3)cc2)CC[C@H]1N1CCN(c2ccccc2F)CC1 | -67.5%
COc1ccc(S(=O)(=O)N2CCCC(C(=O)N3CCOCC3)C2)cc1Cl (stereo not drawn) | -14%
Cl.O=C(c1ccc(Cl)cc1)N1CCN(CCc2ccccn2)CC1 | -69%
CC(C)(C)c1ccc(CCC(CC(=O)O)CC(=O)O)cc1 | -11.9%
Cc1ccc2nc(SCC(=O)N3CCN(c4ccccc4)CC3)[nH]c2c1 | 1.42%
Cc1ccc2c(c1)c1c(n2CC(O)CN2CCCCCC2)CCCC1.Cl (stereo not drawn) | -65.6%
O=C(Nc1ccccc1F)c1ccc2c(c1)CCN2S(=O)(=O)c1ccccc1 | 19.5%
Cn1c(Nc2ccc(F)cc2)nc2ccccc21 | -51.7%
COc1cccc(C=NCC(C)N=Cc2cccc(OC)c2O)c1O (stereo not drawn) | 3.33%
Cc1nc2c(c3c1[nH]c1ccccc13)C(=O)CC(C)(C)C2 | -0.41%
Cc1cc(C)c(NC2=NS(=O)(=O)c3ccccc32)c(C)c1 | -10.9%
O=C(c1ccc(S(=O)(=O)Nc2ccc(F)cc2)cc1)N1CCN(C(=O)c2ccco2)CC1 | -29.4%
Cc1ccc(NC(=O)CC(=O)Nc2ccc(C)c(C)c2)cc1C | 11.7%
COc1ccc(NC(=O)CC2SC(=O)NC2=O)cc1 (stereo not drawn) | 26.8%
Cc1sc2ncnc(NCC3CCCO3)c2c1C.Cl (stereo not drawn) | -1.4%

SMILES | hERG current change (%, negative = inhibition) at 10uM
CCC[N+]1(CC#CC(O)(c2ccccc2)C2CCCCC2)CCCCC1.[Br-] (stereo not drawn) | 12.1%
Cc1nc(Nc2ccccc2C(F)(F)F)sc1C(=O)N(C)C | 21.7%
O=C(Nc1cccc(-c2cccc(F)c2)c1)C1CCN(C2CCC2)CC1 | -71.5%
Cl.Fc1ccc(COc2ccc(Br)cc2CNCc2ccncc2)cc1 | -74.7%
COc1ccccc1CCNC(=O)CSc1nc(-c2ccco2)cc(C(F)(F)F)n1 | 27.1%
COc1ccccc1N1CCN(CC(O)COc2cccc3ccccc23)CC1.Cl (stereo not drawn) | -68.3%
CCCCn1c(N)c(N(CCOC)C(=O)c2cc(S(=O)(=O)N3CCOCC3)ccc2F)c(=O)[nH]c1=O | 16.1%
O=C(Nc1cccc(F)c1)Nc1ccnn1C1CCN(C(=O)c2ccccn2)CC1 | 14.2%
CC(=O)c1sc(NC(=O)CCS(=O)(=O)c2ccccc2)nc1C | 8.51%
Cc1n[nH]c(=O)c2c(NC(=O)CSc3nc4ccccc4c(=O)n3C(C)C)oc(C)c12 | -27%
Cc1cccc2cc(CN(CC3CCCO3)C(=O)c3cccnc3)c3nnnn3c12 (stereo not drawn) | -5.82%
NC(=O)N/N=C/c1cn(-c2ccccc2)nc1-c1cccnc1 | 4.92%
CCCCNC(=O)[C@H]1C[C@H]1[C@@H](O)[C@H](CO)NC(=O)[C@H](COCc1ccccc1)NC(=O)OC(C)(C)C | 21.5%
Cc1ccc(NC(=O)CSc2nc(=O)n(CCCN3CCOCC3)c3c2CCCC3)c(C)c1 | -36.7%
Nc1nccnc1C(=O)OCC(=O)N1CCN(S(=O)(=O)c2ccc(Cl)cc2)CC1 | -15.4%
Cc1ccc(-c2csc(N3CCN(CCCn4c(-c5ccncc5)nc5ccccc54)CC3)n2)cc1 | -32.4%
COc1ccc(/C=C2\N=C(c3ccccc3)N(c3ccc(C(=O)O)cc3)C2=O)cc1OC | 6.76%
O=C(CN(Cc1ccc(F)cc1)C(=O)CCC(=O)Nc1nccs1)NCc1ccccc1 | -35.6%
COc1cc2ccccc2cc1C(=O)Nc1ccccc1N1CCCC1 | -4.16%
